# KCNQ2 pot – KCNQ2 (rat) channel potentiation; O88943; CHO-K1 KCNQ2, FluxOR thallium flux fluorescence; active compounds read high; B-score at 10 µM; actives 0.54% (n = 310,000);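 active = fluorescence ratio B-score at least 3 SD of library B-scores, with initial fluorescence B-score within 3 of them, cut at about 5.3 in these data; same plate scores as AID 2156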;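 also: B-score of peak minus minimum over baseline fluorescence ratio after K+ and Tl+ stimulus; positive B-score means potentiation of KCNQ2 with more thallium influx and brighter signal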
# KCNQ2 block – blocks the rat KCNQ2 potassium channel; O88943; actives 1.1% (n = 310,000); CHO-K1 KCNQ2, FluxOR thallium flux, 20 min; active compounds read low; AID 2156; B-score at 10 µM;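 active = fluorescence ratio B-score at most minus 3 library SDs, with starting brightness B-score within 2 library SDs, cut at about -5.5 in these data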
# Kir21 confirm – confirmation of mouse Kir2.1 potassium channel inhibitors. shares compounds with KCNQ2 pot. Kir2.1-expressing cells, FluxOR thallium flux fluorescence; active compounds read low. Tl flux remaining, % of negative control (active compounds read low), % at 10 µM. actives 41% (n = 2,300). AID 2032;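 active = Primary-screen hit whose thallium flux fell at least 3 control SD below untreated wells in both duplicates, with normal baseline fluorescence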
# Target sequence (P35561 whole entry, looked up): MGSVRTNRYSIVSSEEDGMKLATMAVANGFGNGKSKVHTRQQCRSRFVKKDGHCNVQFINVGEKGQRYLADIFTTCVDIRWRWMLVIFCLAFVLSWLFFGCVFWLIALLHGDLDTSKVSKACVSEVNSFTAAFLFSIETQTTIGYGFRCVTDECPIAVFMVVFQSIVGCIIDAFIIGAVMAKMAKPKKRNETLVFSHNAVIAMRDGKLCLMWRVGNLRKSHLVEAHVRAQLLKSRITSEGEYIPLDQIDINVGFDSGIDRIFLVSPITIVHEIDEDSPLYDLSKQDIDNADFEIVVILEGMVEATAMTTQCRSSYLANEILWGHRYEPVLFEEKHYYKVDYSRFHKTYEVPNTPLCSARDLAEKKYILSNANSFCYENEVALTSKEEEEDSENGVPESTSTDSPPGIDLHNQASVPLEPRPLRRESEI
# HEK293 ctr – counter-screen for Kir2.1 inhibitors: effect in parental HEK293 cells. shares compounds with KCNQ2 pot. FluxOR thallium flux fluorescence; 0% = unstimulated blank wells. FluxOR signal as % of negative control (100 = no effect), % at 10 µM. actives 19% (n = 2,300). AID 2105;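 active = dye signal at least 3 control SD above or below untreated wells in both duplicates, raw fluorescence within 3, either direction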;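 also: percent is based on the flux ratio of peak minus minimum fluorescence over baseline F0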
# CHO-K1 Tl ctr – parental CHO-K1 activity in KCNQ2 potentiator counter-screen | shares compounds with KCNQ2 pot | parental CHO-K1 cells, FluxOR thallium flux fluorescence; zero = vehicle mean+3SD, 100% = vehicle-minus-blank window | activity increase over 3SD of controls, % at 10 µM | actives 43% (n = 1,200) | AID 2282;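 active = signal rise of at least 3 SD above the untreated control mean, in both duplicate wells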;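 also: counter screen of KCNQ2 potentiator hits so any rise reflects channel-independent effects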
# KCNQ1 sel pot – selectivity of KCNQ2 potentiators: effect on human KCNQ1. shares compounds with KCNQ2 pot. CHO KCNQ1 stable, FluxOR thallium flux fluorescence; beyond 3SD, as % of vehicle-control signal. activation over 3SD threshold, % at 10 µM. actives 28% (n = 1,200);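 active = fluorescence ratio rise of at least 3 SD of vehicle wells above their mean, in both replicate wells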
# KCNQ2 pot confirm – rat KCNQ2 channel potentiator confirmation; shares compounds with KCNQ2 pot; CHO-KCNQ2 cells, FluxOR thallium flux fluorescence; actives 68% (n = 1,200); potentiation, less the hit threshold, % at 10 µM;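 active = fluorescence ratio rising 3 SD or more over the vehicle control mean in both replicates, plus primary screen hit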;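 also: peak minus minimum thallium fluorescence divided by baseline after K/Tl stimulus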
# Kir2-1 sel – mouse Kir2.1 off-target activity of KCNQ2 potentiators. shares compounds with KCNQ2 pot. HEK293 Kir2.1, FluxOR thallium flux fluorescence. activity over 3SD threshold, % at 10 µM. actives 2% (n = 1,200). AID 2345;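 active = fluorescence ratio rise of at least 3 SD above the vehicle-control mean, seen in both replicates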
# KCNQ2 W236L pot – rat KCNQ2 W236L mutant potentiation by KCNQ2 potentiators; CHO KCNQ2-W236L, automated patch clamp current; AID 2558; shares compounds with KCNQ2 pot; actives 10% (n = 940); current increase over 3SD of negative controls (%), active compounds read high, % at 25 µM;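 active = current increase at least 3 SD of the untreated controls above them in both duplicate recordings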
# Hits are given with their value; - = inactive; . = no result shown. A selection: hits, their analogues and other compounds. The true share with any hit is near 1.6%.
SMILES,KCNQ2 pot,KCNQ2 block,Kir21 confirm,HEK293 ctr,others
O=C(O)c1ccc(S(=O)(=O)N2CCCc3ccccc32)cc1,.,-,.,.,
Cn1c(NNC(=O)C(c2ccccc2)c2ccccc2)cc(=O)n(C)c1=O,-,-,.,.,
COc1ccc(CN2CC[C@@H](N3CCOCC3)[C@H](O)C2)cc1F,-,-,.,.,
Cc1cc(C)c(OCCCCNCc2ccccc2)c(Cl)c1,.,-,12%,-,
CN1CCN(C(=O)CSc2nc(-c3ccco3)cc(C(F)(F)F)n2)CC1,-,-,.,.,
O=C(NN1C(=O)C2C3C=CC(C3)C2C1=O)c1ccncc1 (stereo not given),-,-,.,.,
O=C(CS(=O)(=O)c1ccc2ccccc2c1)N1CCCCCC1,-,-,.,.,
Cc1nc2cc(OCc3cc(C(=O)NC(C)c4cnn(C)c4)no3)ccc2s1 (stereo not given),.,-,.,.,
Cc1ccc(/C=N/N2C(=S)SC(C)(C)C2N(O)C(=O)Nc2ccc([N+](=O)[O-])cc2)cc1 (stereo not given),.,-,.,.,
CC(=O)c1ccc(NC(=O)CSc2n[nH]c(-c3cccnc3)n2)cc1,.,-,.,.,
Cc1cc(C(=O)OCC(=O)Nc2ccc(F)cc2)c(C)o1,5.7,-,-,-,CHO-K1 Tl ctr=74;KCNQ1 sel pot=-;KCNQ2 pot confirm=-;Kir2-1 sel=-;KCNQ2 W236L pot=-
CCCN(CC(=O)Nc1ccccc1OC)C(=O)CCNC(=O)c1ccccc1OC,.,-,.,.,
CO/N=C(/CS(=O)c1ccc(Br)cc1)c1ccc(OC)cc1 (stereo not given),.,-,50%,-,
O=C(Nc1ccccc1)N1CCc2c([nH]c3ccccc23)C1C(F)(F)F (stereo not given),.,-,.,.,
CCN1CCN(c2ccc(S(=O)(=O)N3CCOCC3)cc2NC(=O)/C=C/c2ccc([N+](=O)[O-])cc2)CC1,.,-,.,.,
Cc1noc(C)c1CSc1nc2ccccc2n1CCc1ccccc1,-,-6,66%,-,
COc1ccc2cc(CN(Cc3ccco3)Cc3nnnn3C3CCCCC3)c(=O)[nH]c2c1,-,-,.,.,
Cc1sc2nc[nH]c(=O)c2c1-c1ccc(F)cc1,-,-,.,.,
Cc1ccc(C(=O)COC(=O)CCN2C(=O)C3C4C=CC(C5CC45)C3C2=O)cc1 (stereo not given),-,-,.,.,
CCn1c(=O)cc(OCC(=O)NCc2cccs2)c2ccccc21,.,-,.,.,
Cc1ccc(NC(=O)c2ccc(Cn3cc(Cl)cn3)o2)c(C)c1,.,-,25.5%,-,
COCCn1c(SCC(=O)Nc2nc(C)c(Cl)cc2Cl)nc2ccccc21,-,-,62%,-,
O=C(O)CC(Cc1ccccc1)c1ccc2c(c1)OCO2 (stereo not given),.,-,.,.,
CCCOC(=O)/C(=C\C=C\c1ccccc1)NC(=O)c1ccccc1,.,-,.,.,
CC1=NN(c2ccc(Br)cc2)C(=O)/C1=C/c1ccc(-c2ccccc2C(=O)O)o1,7.1,-,-,-,CHO-K1 Tl ctr=-;KCNQ1 sel pot=14;KCNQ2 pot confirm=19;Kir2-1 sel=-;KCNQ2 W236L pot=-
SMILES,KCNQ2 pot,KCNQ2 block,Kir21 confirm,HEK293 ctr,others
COc1ccc2oc(C(=O)OCC(=O)Nc3ccc(NC(C)=O)cc3)c(C)c2c1,.,-,.,.,
CC1(C)Cc2c(sc3ncnc(NN)c23)CO1,-,-,.,.,
CCCCCCCCNc1ncnc2ccccc12,.,-,-,128%,
O=C(OCc1csc(-c2ccccc2)n1)c1ccccc1O,.,-,.,.,
CCN(CC(=O)NCc1ccc(Cl)cc1)CC(=O)NC1(C#N)CCCC1,.,-,.,.,
COc1ccc(S(=O)(=O)NNC(=O)C23CC4CC(CC(C4)C2)C3)cc1,.,-,.,.,
Cc1cc(C)c2nc(NNC(=O)c3ccc(S(=O)(=O)N4CC(C)CC(C)C4)cc3)sc2c1 (stereo not given),5.83,-,-,-,CHO-K1 Tl ctr=60.6;KCNQ1 sel pot=-;KCNQ2 pot confirm=-;Kir2-1 sel=-
Cc1nnc(NC(=O)C23CC4CC(CC(C4)C2)C3)s1,-,-,.,.,
Cc1cccc(C)c1OCC(O)CN1CCC(CN2C(=O)c3cccc4cccc(c34)C2=O)CC1 (stereo not given),5.7,-,-,-,CHO-K1 Tl ctr=50;KCNQ1 sel pot=-;KCNQ2 pot confirm=-;Kir2-1 sel=-
Oc1ccc(N=Nc2ccc3c(c2)OCCO3)c2ncccc12,12,-,-,-,CHO-K1 Tl ctr=2.9;KCNQ1 sel pot=-;KCNQ2 pot confirm=-;Kir2-1 sel=-
CCCCCOc1ccc(CSC(=N)N)cc1[N+](=O)[O-],.,-,29%,-,
CC12CCC(C(=O)Nc3cccc4ccccc34)(C1Br)C2(C)C (stereo not given),10,-,-,-,CHO-K1 Tl ctr=1.5;KCNQ1 sel pot=-;KCNQ2 pot confirm=48;Kir2-1 sel=-;KCNQ2 W236L pot=-
CCCCCn1c2c(c(=N)c3ccccc31)CCC2,-,-,.,.,
O=C(Nc1ncc(Br)s1)C(Cc1ccccc1)n1cccc1 (stereo not given),7.3,-,-,188%,CHO-K1 Tl ctr=-;KCNQ1 sel pot=-;KCNQ2 pot confirm=8.5;Kir2-1 sel=-;KCNQ2 W236L pot=-
Cc1ccc(CNC(=O)C2CC3Cn4c(nc5cc6ccccc6cc54)C3N2C)o1 (stereo not given),-,-,.,.,
CCN(C(=O)CCc1nnc2ccc(NCc3ccco3)nn12)c1ccccc1,-,-,.,.,
CCC(C)c1ccc(NC(=O)C2CC3CCC2C3)cc1 (stereo not given),26,-,-,-,CHO-K1 Tl ctr=7.5;KCNQ1 sel pot=-;KCNQ2 pot confirm=105;Kir2-1 sel=-;KCNQ2 W236L pot=-
CCc1nc(SCC(=O)N2CCCCC2)c2c(=O)n(C)c(=O)n(C)c2n1,9.1,-,-,-,CHO-K1 Tl ctr=-;KCNQ1 sel pot=-;KCNQ2 pot confirm=42;Kir2-1 sel=-;KCNQ2 W236L pot=-
N#Cc1ccc(CNC(=O)N2CCOCC2)cc1,-,-,.,.,
CC(=O)Nc1cccc(NS(=O)(=O)c2cc3c4c(c2)CCN4C(=O)CC3)c1,.,-,.,.,
COc1ccc(C(C)NC(=S)NC2CCCC2)cc1OC (stereo not given),-,-,.,.,
COc1ccc(C(CNC(=O)C(C)Oc2ccc(Br)cc2)N2CCOCC2)cc1 (stereo not given),.,-,.,.,
CN1/C(=C\C=C(/C#N)C(=O)Nc2ccc(Cl)cc2)C(C)(C)c2ccccc21,.,-,.,.,
COc1cc(/C=C2\C(=O)ON=C2c2ccccc2)cc(Br)c1O,-,-,-,51%,
CCc1ccc(C2C(C#N)=C(N)C(C#N)(C#N)C3=CCC(C(C)(C)C)CC32)cc1 (stereo not given),-,-,-,-,
CCOc1ccc(NC(=O)C(CC(=O)O)Cc2ccc(C)cc2)cc1 (stereo not given),-,-,.,.,
CCc1ccccc1Nc1nc(N)nc(COC(=O)c2cccn2C)n1,-,-,.,.,
CN(C)CC#CCOC(c1ccccc1)c1ccccc1,.,-,50%,-,
O=C(Nc1scc(-c2ccccc2)c1C(=O)O)c1ccccc1F,.,-,.,.,
CCOc1cc(/C=C2\C(=O)ON=C2c2ccccc2)cc(Br)c1O,-,-,-,46%,
